In all, about 39,000 compounds went through this assay and about 3,300 (8.5%) were called active. The sample holds actives, similar compounds and a random draw of the others, so the mix is not that of the screen.
Each compound was assayed on HepG2 (assay: cytotoxicity call (relative viability < 0.9)). Conditions: 10 µM.

Row | Structure (SMILES) | cytotoxicity call
1 | C[C@H]1CN([C@@H](C)CO)C(=O)Cc2cc(NC(=O)NC3CCCCC3)ccc2O[C@H]1CN(C)Cc1ccc(-c2ccccc2)cc1 | inactive
2 | COc1cc2c(cc1OC)CN(C(=O)[C@H]1[C@@H]3C(=O)O[C@@H](c4ccccc4)[C@@H](c4ccccc4)N3[C@@H](c3ccc(OCCO)cc3)[C@]13C(=O)Nc1ccc(C#CC4(O)CCCCCC4)cc13)CC2 | inactive
3 | COc1ccc(NC(=O)N(C)C[C@H]2OCCCC[C@H](C)Oc3ccc(NC(=O)C4CCCCC4)cc3C(=O)N([C@H](C)CO)C[C@@H]2C)cc1 | inactive
4 | C#CC1(OC(C)=O)CCC2C3CCC4=CC(OC(C)=O)CCC4C3CCC21C (stereo not drawn) | active
5 | C[C@@H]1CN([C@@H](C)CO)C(=O)Cc2cc(NC(=O)CCN3CCOCC3)ccc2O[C@H]1CN(C)Cc1ccc(C(=O)Nc2ccccc2N)cc1 | inactive
6 | C[C@H]1CN([C@@H](C)CO)C(=O)c2cc(C3=CCCC3)cnc2O[C@H]1CN(C)C(=O)c1ccc2c(c1)OCO2 | active
7 | Cc1ccc(S(=O)(=O)Nc2ccc3c(c2)C(=O)N([C@H](C)CO)C[C@@H](C)[C@H](CN(C)C(=O)Nc2ccccc2)OCCCC[C@H](C)O3)cc1 | inactive
8 | C[C@@H]1CCCCO[C@H](CN(C)Cc2ccc(C(F)(F)F)cc2)[C@@H](C)CN([C@H](C)CO)C(=O)c2cc(NC(=O)Nc3ccc(C(F)(F)F)cc3)ccc2O1 | active
9 | COc1ccc(NC(=O)Nc2cccc3c2O[C@@H](CN(C)C(=O)Nc2ccc(C(F)(F)F)cc2)[C@@H](C)CN([C@@H](C)CO)C3=O)cc1 | inactive
10 | C[C@H](CO)N1C[C@H](C)[C@H](CN(C)S(=O)(=O)c2cn(C)cn2)Oc2c(NS(=O)(=O)c3cn(C)cn3)cccc2C1=O | inactive
11 | C[C@H](CO)N1C[C@H](C)[C@@H](CN(C)Cc2ccc(Cl)c(Cl)c2)Oc2ccc(NC(=O)Nc3ccc(F)cc3)cc2C1=O | inactive
12 | O=C(C[C@H]1C[C@H]2c3cc(NS(=O)(=O)c4ccc(F)cc4)ccc3O[C@H]2[C@@H](CO)O1)NCc1ccc(Oc2ccccc2)cc1 | inactive
13 | O=C(C[C@H]1C=C[C@@H](NC(=O)c2cccnc2)[C@@H](CO)O1)NCCN1CCCCC1 | inactive
14 | CC(C)NC(=O)Nc1ccc2c(c1)C(=O)N([C@H](C)CO)C[C@H](C)[C@H](CN(C)Cc1ccc(C(=O)Nc3ccccc3N)cc1)OCCCC[C@@H](C)O2 | inactive
15 | C[C@@H]1CN([C@H](C)CO)S(=O)(=O)c2ccc(C#CC3(O)CCCC3)cc2O[C@@H]1CN(C)C(=O)c1cccnc1 | inactive
16 | NC(=O)c1cccc(Br)n1 | inactive
17 | Cc1ccc(S(=O)(=O)Nc2ccc3c(c2)C(=O)N([C@@H](C)CO)C[C@@H](C)[C@@H](CN(C)C(=O)Nc2ccc4c(c2)OCO4)OCCCC[C@@H](C)O3)cc1 | inactive
18 | C[C@@H]1CCCCO[C@@H](CN(C)CC2CCCCC2)[C@@H](C)CN([C@H](C)CO)C(=O)c2cc(NC(=O)Nc3ccc4c(c3)OCO4)ccc2O1 | active
19 | COc1ccc(S(=O)(=O)N(C)C[C@H]2Oc3ccc(NS(=O)(=O)c4ccc(C)cc4)cc3CC(=O)N([C@H](C)CO)C[C@@H]2C)cc1 | inactive
20 | CN(Cc1cc(Br)cc(Br)c1N)C1CCCCC1.Cl | inactive
21 | COc1ccccc1S(=O)(=O)N[C@@H]1CC[C@@H](CCNC(=O)C2CC2)O[C@H]1CO | inactive
22 | CC(C)NC(=O)Nc1ccc2c(c1)C(=O)N([C@@H](C)CO)C[C@H](C)[C@@H](CN(C)C(=O)C1CCCCC1)OCCCC[C@H](C)O2 | inactive
23 | COc1ccc(O)c(N)c1 | active

Row | Structure (SMILES) | cytotoxicity call
24 | C[C@H]1CN([C@@H](C)CO)C(=O)CCCn2cc(nn2)CO[C@@H]1CN(C)C(=O)Nc1ccc(C(F)(F)F)cc1 | inactive
25 | C[C@@H]1CN([C@H](C)CO)C(=O)c2cc(NC(=O)CCN3CCOCC3)ccc2O[C@@H]1CN(C)C(=O)Nc1ccccc1 | inactive
26 | COc1ccc(NC(=O)N(C)C[C@@H]2OCCCC[C@H](C)Oc3ccc(NC(=O)Nc4ccc5c(c4)OCO5)cc3C(=O)N([C@H](C)CO)C[C@@H]2C)cc1 | inactive
27 | CN(C)C(=O)c1ccc(-c2cccc(-c3nc(C(=O)NC4CCCCC4)cc4c3[C@H](CCO)N([S@@](=O)C(C)(C)C)C4)c2)cc1 | inactive
28 | CC[C@H](C)[C@H]1O[C@]2(CC[C@@H]1C)C[C@@H]1C[C@@H](C/C=C(\C)[C@@H](O[C@H]3C[C@H](OC)[C@@H](O[C@H]4C[C@H](OC)[C@@H](O)[C@H](C)O4)[C@H](C)O3)[C@@H](C)/C=C/C=C3\CO[C@@H]4[C@H](O)C(C)=C[C@@H](C(=O)O1)[C@]34O)O2 | active
29 | COc1ccc(S(=O)(=O)N2C[C@@H](O)COC[C@H]3O[C@H](CC(=O)N[C@H]4CCN(Cc5ccccc5)C4)CC[C@@H]32)cc1 | inactive
30 | COc1ccc(S(=O)(=O)N(C)C[C@@H]2Oc3c(NS(=O)(=O)c4ccccc4)cccc3C(=O)N([C@H](C)CO)C[C@H]2C)cc1 | inactive
31 | C[C@H]1CN([C@@H](C)CO)C(=O)c2cc(NC(=O)Nc3cccc4ccccc34)ccc2O[C@@H]1CN(C)Cc1ccc(C(=O)Nc2ccccc2N)cc1 | inactive
32 | C[C@@H]1CCCCO[C@@H](CN(C)C(=O)c2ccncc2)[C@@H](C)CN([C@H](C)CO)C(=O)c2cc(NC(=O)NC3CCCCC3)ccc2O1 | inactive
33 | Cc1ccc(NC(=O)[C@@H]2[C@@H]3CC/C=C\CC/C=C/CC[C@@H]32)cc1C | inactive
34 | C[C@H](CO)N1C[C@H](C)[C@H](CN(C)C(=O)C2CCCCC2)OCCCC[C@H](C)Oc2ccc(NC(=O)NC3CCCCC3)cc2C1=O | active
35 | Cc1csc2sc(COC(=O)Nc3ccccc3)c(C)c12 | inactive
36 | C[C@H](CO)N1C[C@H](C)[C@@H](CN(C)Cc2ccc(C(F)(F)F)cc2)OCCCC[C@H](C)Oc2ccc(NC(=O)Nc3ccc4c(c3)OCO4)cc2C1=O | inactive
37 | COc1ccc(S(=O)(=O)N(C)C[C@H]2Oc3ccc(NS(=O)(=O)c4c(C)noc4C)cc3C(=O)N([C@H](C)CO)C[C@@H]2C)cc1 | inactive
38 | C[C@H](CO)N1C[C@H](C)[C@H](CN(C)C(=O)Nc2cccc(Cl)c2Cl)OCc2ccccc2-c2c(n(C)c3ccccc23)C1=O | inactive
39 | CC(=O)N1[C@@H]2Cn3c(ccc(-c4ccccc4)c3=O)[C@H]1[C@@H](C(=O)N1CCN(C)CC1)[C@@H]2CO | inactive
40 | C[C@@H]1CCCCO[C@@H](CN(C)Cc2ccc3c(c2)OCO3)[C@@H](C)CN([C@@H](C)CO)C(=O)c2cc(NC(=O)NC3CCCCC3)ccc2O1 | inactive
41 | Cn1ncc2c(NN3C(=O)CCC3=O)ncnc21 | inactive
42 | C[C@@H]1CN([C@H](C)CO)C(=O)c2cc(NC(=O)Nc3cccc4ccccc34)ccc2O[C@H]1CN(C)Cc1ccc(-c2ccccc2)cc1 | active
43 | C=CCC[C@H](Cc1ccc(F)cc1)C(=O)OC[C@@H](Cc1c[nH]c2ccccc12)NC(=O)[C@H](CC=C)CC(=O)N[C@@H](CO)Cc1ccccc1 | active
44 | C[C@H](CO)N1C[C@H](C)[C@@H](CN(C)C(=O)Nc2cccc3ccccc23)Oc2ccc(NC(=O)Nc3ccccc3)cc2C1=O | inactive
45 | C[C@@H]1CN([C@H](C)CO)C(=O)c2cc(NC(=O)Nc3ccccc3)ccc2O[C@@H](C)CCCCO[C@@H]1CN(C)S(=O)(=O)c1ccccc1 | inactive
46 | COc1ccc(CN(C)C[C@@H]2OCCCC[C@H](C)Oc3ccc(NC(=O)CCC(F)(F)F)cc3C(=O)N([C@H](C)CO)C[C@@H]2C)cc1 | inactive

Row | Structure (SMILES) | cytotoxicity call
47 | COc1cc(CN)cc(OC)c1OC | inactive
48 | NC(=O)c1ccc[n+](CC(=O)c2ccccc2)c1 | inactive
49 | CC(=O)N(C)C[C@H]1Oc2ncc(C#C[C@@H](C)O)cc2C(=O)N([C@H](C)CO)C[C@@H]1C | inactive
50 | C[C@H](CO)N1C[C@H](C)[C@@H](CN(C)S(C)(=O)=O)OCCCC[C@H](C)Oc2ccc(NC(=O)Nc3ccc(C(F)(F)F)cc3)cc2C1=O | inactive
51 | C[C@@H]1CN([C@@H](C)CO)C(=O)c2cccc(NC(=O)Nc3ccccc3)c2O[C@@H]1CN(C)Cc1ccc(Oc2ccccc2)cc1 | active
52 | COc1ccc(S(=O)(=O)N(C)C[C@H]2Oc3c(NC(=O)c4ccncc4)cccc3C(=O)N([C@H](C)CO)C[C@@H]2C)cc1 | inactive
53 | Cc1ccc(S(=O)(=O)Nc2ccc3c(c2)C(=O)N([C@@H](C)CO)C[C@H](C)[C@@H](CN(C)S(=O)(=O)c2ccc(F)cc2)OCCCC[C@@H](C)O3)cc1 | inactive
54 | C[C@@H]1CN([C@H](C)CO)C(=O)c2cccc(NC(=O)Nc3ccccc3)c2O[C@H]1CN(C)Cc1ccc(C(=O)Nc2ccccc2N)cc1 | inactive
55 | N[C@@H](CCc1ccccc1Cl)c1ccc2c(c1)OCCO2 | active
56 | O=C(Nc1cc(C(F)(F)F)cc(C(F)(F)F)c1)Nc1cnn(-c2ccc([N+](=O)[O-])cc2)c1C(F)(F)F | active
57 | O=C(C[C@H]1CC[C@@H]2[C@H](COC[C@H](O)CN2S(=O)(=O)c2ccc(Cl)cc2)O1)N[C@@H]1CCN(Cc2ccccc2)C1 | inactive
58 | C[C@H](CO)N1C[C@H](C)[C@@H](CN(C)Cc2ccccc2)Oc2ccc(NC(=O)Nc3cccc4ccccc34)cc2CC1=O | active
59 | COc1ccc(S(=O)(=O)N2C[C@H](O)COC[C@@H]3O[C@H](CC(=O)NCCCN(C)C)CC[C@H]32)cc1 | inactive
60 | COc1ccc(NC(=O)Nc2ccc3c(c2)C(=O)N([C@@H](C)CO)C[C@@H](C)[C@@H](CN(C)CC2CCCCC2)OCCCC[C@H](C)O3)cc1 | inactive
61 | CO[C@@H]1CN(C)C(=O)c2cc(NC(=O)c3cc(C)on3)ccc2OC[C@@H](C)N(S(=O)(=O)c2ccccc2)C[C@H]1C | inactive
62 | C[C@H]1CN([C@@H](C)CO)C(=O)c2cc(NC(=O)CCC(F)(F)F)ccc2O[C@H]1CN(C)Cc1ccc(-c2ccccc2)cc1 | inactive
63 | C[C@@H]1CCCCO[C@H](CN(C)S(=O)(=O)c2cccs2)[C@@H](C)CN([C@@H](C)CO)C(=O)c2cc(NS(=O)(=O)c3cn(C)cn3)ccc2O1 | inactive
64 | Cc1noc(C)c1S(=O)(=O)Nc1ccc2c(c1)C(=O)N([C@@H](C)CO)C[C@@H](C)[C@H](CN(C)Cc1ccccc1)OCCCC[C@H](C)O2 | inactive
65 | C=C(C)C(=O)N1CCC=CC1=O | inactive
66 | C[C@H](CO)N1C[C@H](C)[C@@H](CN(C)C(=O)Cc2cccnc2)Oc2ncc(C#Cc3ccccc3F)cc2C1=O | inactive
67 | CCCN(C)C[C@H]1OCCCC[C@@H](C)Oc2ccc(NS(=O)(=O)c3cn(C)cn3)cc2C(=O)N([C@@H](C)CO)C[C@@H]1C | inactive
68 | C[C@@H]1CCCCO[C@@H](CN(C)Cc2ccc(C(=O)O)cc2)[C@H](C)CN([C@H](C)CO)C(=O)c2cc(NS(=O)(=O)c3ccccc3)ccc2O1 | inactive
